This is a sample that favours compounds with a hit; in the whole collection about 0.78% have one here.
PriA SSB inh: K. pneumoniae PriA-SSBct interaction inhibition; inhibition, % at 33 µM; actives 0.6% (n = 430,000); AID 1272365; AlphaScreen SSBct-PriA binding, biotinylated peptide; in the data active = inhibition mostly above about 37%, no sharp cut-off; inactive = mostly below about 20%;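 note: plate controls were negative control peptide for no effect and reference peptide for full effect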
SARS 3CLpro inh: SARS-CoV 3CLpro protease inhibition; P0C6X7; recombinant SARS-CoV 3CLpro, quenched FRET peptide cleavage; inhibition, % at 6 µM; actives 0.14% (n = 290,000); in the data active = inhibition above about 12%
BJeLR viability: BJeLR cell viability loss; BJeLR (HRASV12) viability, CellTiter-Glo ATP luminescence, 48 h; inhibition, % (test concentration not listed); actives 0.17% (n = 300,000); AID 1554; in the data active = inhibition above about 50%
Starred values were filed as active, the others as inactive; . = not tested or not shown; + = active, no number; ! = not active in a repeat.

SMILES | PriA SSB inh | SARS 3CLpro inh | BJeLR viability
COc1ccc(C)cc1NC(=O)Cn1nc(Nc2ccccc2)c(S(=O)(=O)c2ccccc2)c1N | 7.0 | . | .
O=C(CN1C(=O)c2ccccc2C1=O)Nc1ccc(N2CCCS2(=O)=O)cc1 | -4.0 | . | .
O=C(Nc1ccc(-c2csc(Nc3cccnc3)n2)cc1)c1ccc2ncsc2c1 | 6.0 | . | .
O=C(NCCc1ccccc1)NCCn1ccnc1-c1ncccn1 | 96.0* | . | .
COc1ccc(OCc2nnc(SCC(=O)NCC3CCCO3)n2N)cc1 (stereo unspecified) | -0.9 | . | .
COc1cnc(-c2ccccn2)nc1Sc1c(Cl)cccc1Cl | -5.6 | 1.8 | -13.2
COc1ccc(Cc2nnc(SCC(=O)N3CCCCC3)o2)cc1 | 52.8* | -3.5 | 0.7
Oc1ccc(Cl)c2cccnc12 | -3.7 | . | .
Cc1ccc(CC(=O)Nc2ccc3nc(C)sc3c2)c(C)c1 | -5.0 | . | .
CCOC(=O)c1ccsc1NC(=O)c1ccccc1F | 9.0 | . | .
Cc1cc(C(=O)CN2CCCCC2)c(C)n1-c1ccc(F)c(Cl)c1 | 13.0 | . | .
O=C(CN1CCOCC1)N1N=C(c2cccs2)C[C@H]1c1ccco1 | -9.0 | . | .
CC(C)CCN1C(=O)C(C)(C)COc2ccc(NS(=O)(=O)Cc3ccc(F)cc3)cc21 | -14.0 | . | .
COC(=O)C1CCN(S(=O)(=O)c2ccc(N3C(=O)CCC3=O)cc2)CC1 | -7.0 | . | .
COc1ccc2nc(-c3ccc(C)c(NS(=O)(=O)c4ccc5c(c4)CCCC5)c3)cn2n1 | -15.0 | . | .
Cc1cc(C=NNC(N)=S)c(O)c(C=NNC(N)=S)c1 | 58.6* | . | .
O=C(c1ccco1)N(Cc1ccc([N+](=O)[O-])cc1)c1ccc(Br)cc1 | 12.6 | 12.7* | 3.0
Cc1cc(C)cc(OCC(=O)Nc2nc(-c3ccccn3)cs2)c1 | -7.0 | . | .
O=C(Cn1cc(S(=O)(=O)N2CCCC2)ccc1=O)Nc1ccc(Br)cc1 | -8.0 | . | .
CNC(=O)c1c(NC(=O)c2ccccc2[N+](=O)[O-])sc(C)c1C | 16.0 | . | .
O=C(CSCc1ccccc1)NCCn1ccnc1-c1ncccn1 | 42.0* | . | .
O=C(CSc1cccc2cccnc12)N/N=C/c1cccc(O)c1 | + | 1.6 | -2.5
Cc1ccc(-n2c(C)cc(C=NNC(N)=S)c2C)cc1 | 22.8 | . | .
CCc1ccc(NC(=O)CN(c2ccc(OC)cc2)S(=O)(=O)c2c(C)[nH]c(=O)[nH]c2=O)cc1 | -14.9 | -1.8 | -3.0
O=C(NCCCn1ccnc1)C(=O)NCc1ccccc1Cl | 85.0* | . | .
SMILES | PriA SSB inh | SARS 3CLpro inh | BJeLR viability
CC(=O)c1cccc(N2C(=O)/C(=C3/C(=O)N(C(C)=O)c4ccccc43)SC2=S)c1 | -18.0 | . | .
O=C(Nc1ccccc1C(=O)NCCCn1ccnc1)c1ccccc1 | 4.4 | -2.1 | 4.6
CSc1ccc(NC(=O)[C@@H]2CCCN2S(C)(=O)=O)cc1 | -2.0 | . | .
Nn1c(Cc2cccc3ccccc23)nnc1SCC(=O)NCC1CCCO1 (stereo unspecified) | 52.1* | . | -4.0
CC(OC(=O)CCC1CCCC1)C(=O)Nc1ccccc1[N+](=O)[O-] (stereo unspecified) | 42.7* | . | -2.1
Cc1ccc(/C=C2/C(=O)ON=C2c2ccccc2)o1 | -7.5 | 2.0 | 50.8*
CCN(CC)CCN(C(=O)c1ccc2c(c1)CCCC2)c1nc2ccc(C)cc2s1 | 14.0 | 2.9 | -0.6
CN1CCN(N=Cc2cccc(Cl)c2Cl)CC1 | 11.2 | . | .
O=S(=O)(c1ccccc1)c1cnc2ccc(F)cc2c1N1CCN(c2cccc(Cl)c2)CC1 | -11.0 | . | .
N#Cc1nc(-c2ccc(F)cc2)oc1N1CCCC1 | -5.5 | 1.6 | -3.6
COc1ccc(C2=NN(C(=O)c3ccco3)C(c3ccc4nccnc4c3)C2)cc1 (stereo unspecified) | -10.0 | . | .
O=C(COc1ccc(Cl)cc1Cl)N1CCN(Cc2nc(-c3ccco3)cs2)CC1 | 35.0*! | . | .
COc1ccc(S(=O)(=O)/N=C2\C=C(Nc3ccc(O)cc3)C(=O)c3ccccc32)cc1 | . | 6.5 | 51.0*
COc1ccccc1C(CNc1ncccc1[N+](=O)[O-])N(C)C (stereo unspecified) | 7.9 | -2.4 | 0.8
CCOC(=O)C(C)Sc1ncc(OC)c(Sc2ccc(Cl)cc2)n1 (stereo unspecified) | -57.5 | 6.5 | -4.3
CCN1CCCc2cc(CCNC(=O)c3ccc(OC(C)C)cc3)ccc21 | 61.0* | . | .
COc1cc(OC)c(NCCC(=O)c2cccs2)cc1Cl | 90.0 | . | .
CN1c2ccccc2C(C)(C)C12C=Cc1cc(O)ccc1O2 (stereo unspecified) | 39.4* | -3.1 | -1.5
CS(=O)(=O)c1ccc(CCC(=O)N(Cc2ccsc2)Cc2ccco2)cc1 | 11.0 | . | .
CCN1/C(=C/C=C/c2oc3ccc(-c4ccccc4)cc3[n+]2CC)Oc2ccc(-c3ccccc3)cc21 | -0.3 | -164.5 | 79.7*
O=S(=O)(c1cccc2nonc12)N1CCN(c2ccccc2F)CC1 | -9.3 | 2.8 | 7.6
CCCN1CCCc2cc(CCNS(=O)(=O)c3cc(Cl)ccc3OC)ccc21 | 56.0* | . | .
CCCN1CCCc2cc(CCNS(=O)(=O)c3cc(CC)ccc3OC)ccc21 | 66.0* | . | .
O=C(c1ccccc1)N1CCCc2cc(NS(=O)(=O)CCOc3ccccc3)ccc21 | 35.0* | . | .
COc1ccc(S(=O)(=O)N=C2C=C(NS(=O)(=O)c3ccccc3)C(=O)c3ccccc32)cc1 | 3.2 | . | .
SMILES | PriA SSB inh | SARS 3CLpro inh | BJeLR viability
O=C(CSCc1ccccc1)Nc1ccccc1-c1cn2ccccc2n1 | 0.0 | . | .
Cc1cccc(C)c1N=C1NN=C(c2ccccc2F)CS1 | 14.6 | 2.5 | 6.0
CCc1cccc2sc(N(CCN3CCOCC3)C(=O)c3cc(C)n(CC)n3)nc12 | -10.0 | . | .
CN1CCN(c2ccc(S(=O)(=O)C(F)(F)F)cc2[N+](=O)[O-])CC1 | 7.0 | -1.2 | -2.3
O=C(NCCCn1ccnc1)Nc1cccc(I)c1 | 26.5 | . | .
Cc1ccc(C(=O)NCCn2cc(SCC(=O)N3CCOCC3)c3ccccc32)cc1 | -4.1 | -2.9 | -8.0
O=C1CCCN2N=C(SCc3ccc([N+](=O)[O-])cc3)SC2=N1 | -7.0 | . | .
COCCOC(=O)c1c(C)n(S(=O)(=O)c2ccc(C)cc2)c2ccc(NS(=O)(=O)c3ccc(C)cc3)cc12 | -7.0 | . | .
O=C(CCCCCN1C(=O)c2cccc3cccc(c23)C1=O)NCc1cccnc1 | 7.0 | 1.4 | 80.3*
COc1ccc(S(=O)(=O)Nc2ccc(C(=O)Nc3nc(-c4ccccn4)cs3)cc2)cc1 | 95.0* | . | .
CCCCNC(=O)c1ccc2nc(N)sc2c1 | 52.2 | . | .
O=C(NCc1ccc2c(c1)OCO2)c1ccc(=O)n(Cc2cccc(F)c2)n1 | 5.0 | . | .
O=C(Nc1ccc(N2CCCC2)c(Cl)c1)c1ccc([N+](=O)[O-])o1 | 44.6* | -0.1 | .
Cc1noc(-c2cn(CCNC(=O)c3n[nH]c4ccccc34)nn2)n1 | -3.0 | . | .
Cc1ccc(Sc2ncccc2[N+](=O)[O-])cc1 | 35.7 | 5.5 | 9.5
CCCCn1c(NS(=O)(=O)c2ccccc2)c(S(=O)(=O)c2ccccc2)c2nc3ccccc3nc21 | 63.6* | . | .
COC(=O)C1=C(C)N(Cc2ccccc2)C(=NCc2cccc(C(F)(F)F)c2)N[C@H]1c1cccc(F)c1 | -17.4 | -9.2 | 99.1*
O=[N+]([O-])c1ccc(C(=Nc2cccc3ccccc23)N2CCOCC2)cc1 | 48.5* | -3.1 | -3.5
O=S(=O)(Cc1ccco1)C1CCN(S(=O)(=O)C2CC2)C1 (stereo unspecified) | -8.0 | . | .
OCc1ccc(O)c2ncccc12 | 79.8* | 3.3 | 27.1
CC(C)(C)NC(=O)N1CCC(Oc2ccc(C(F)(F)F)cn2)CC1 | -7.0 | . | .
COCC(=O)N1CCC(COc2nc3ccccc3s2)CC1 | -4.0 | . | .
Cc1ccc(/C=N/NC(=O)c2cc(-c3ccncc3)nc3ccccc23)o1 | . | 2.7 | 58.7*
